Measured values taken from the supplement of paper PMC11732987, “Enantioselective OTUD7B fragment discovery through chemoproteomics screening and high-throughput optimisation” (Communications Chemistry, 2025).

Key:
Assay in all cases: log2 ratio of Biotin-Ahx-Ub-VS probe labelling (fragment/DMSO); higher = less target engagement (more negative = stronger competition), active = hit call of the paper (q ≤ 0.05, log2 ratio ≤ -1)
Settings in all cases: compound concentration: 200 uM; treatment time: 3 h
[1] = target: T1, USP19 (UniProt O94966)
T1 sequence (whole entry): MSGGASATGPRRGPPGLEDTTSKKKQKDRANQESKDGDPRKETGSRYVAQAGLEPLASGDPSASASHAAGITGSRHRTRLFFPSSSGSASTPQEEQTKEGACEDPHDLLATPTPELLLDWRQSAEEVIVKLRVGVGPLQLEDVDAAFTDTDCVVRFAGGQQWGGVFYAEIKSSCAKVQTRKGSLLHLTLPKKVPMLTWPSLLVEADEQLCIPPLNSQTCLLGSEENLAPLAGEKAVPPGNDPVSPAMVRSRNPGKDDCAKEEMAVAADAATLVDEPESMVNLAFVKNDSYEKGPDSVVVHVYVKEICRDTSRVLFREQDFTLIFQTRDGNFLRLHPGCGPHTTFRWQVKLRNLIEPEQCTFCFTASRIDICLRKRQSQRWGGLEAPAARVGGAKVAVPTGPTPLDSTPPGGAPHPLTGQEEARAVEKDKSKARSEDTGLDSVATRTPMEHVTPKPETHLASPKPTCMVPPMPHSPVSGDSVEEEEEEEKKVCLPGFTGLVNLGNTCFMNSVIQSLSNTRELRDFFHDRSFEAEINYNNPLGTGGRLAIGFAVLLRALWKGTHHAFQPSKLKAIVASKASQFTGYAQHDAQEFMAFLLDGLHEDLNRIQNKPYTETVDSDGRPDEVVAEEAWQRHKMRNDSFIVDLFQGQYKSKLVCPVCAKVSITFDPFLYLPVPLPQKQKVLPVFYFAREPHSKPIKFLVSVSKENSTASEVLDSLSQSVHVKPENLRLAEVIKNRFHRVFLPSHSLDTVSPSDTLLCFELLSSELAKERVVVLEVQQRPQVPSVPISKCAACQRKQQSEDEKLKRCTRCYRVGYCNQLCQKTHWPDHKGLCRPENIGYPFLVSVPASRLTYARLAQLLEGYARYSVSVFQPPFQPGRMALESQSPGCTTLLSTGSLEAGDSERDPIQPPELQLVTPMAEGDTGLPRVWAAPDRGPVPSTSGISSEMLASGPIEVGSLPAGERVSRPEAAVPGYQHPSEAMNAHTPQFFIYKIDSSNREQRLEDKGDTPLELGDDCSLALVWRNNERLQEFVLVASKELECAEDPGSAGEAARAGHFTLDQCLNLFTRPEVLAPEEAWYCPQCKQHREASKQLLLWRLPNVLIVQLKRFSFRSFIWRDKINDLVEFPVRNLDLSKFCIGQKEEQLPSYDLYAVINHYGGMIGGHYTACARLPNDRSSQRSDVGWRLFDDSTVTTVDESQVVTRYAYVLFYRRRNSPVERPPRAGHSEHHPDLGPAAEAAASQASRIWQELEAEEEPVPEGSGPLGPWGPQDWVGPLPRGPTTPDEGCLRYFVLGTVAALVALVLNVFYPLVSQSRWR
Method in brief: (§1)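 Labelling with Biotin-Ahx-Ub-VS (0.5 µM final, 1 h) followed a 3 h triplicate treatment of HEK293T lysate (495 µg per sample, Tris/CHAPS/IGEPAL buffer with protease inhibitors) with fragment at 200 µM or vehicle. Labelled DUBs were NeutrAvidin-enriched, digested with LysC and trypsin, and run by diaPASEF LC-MS/MS. The values, average log2 fragment/vehicle ratios by unpaired t-test, come from global-median-normalised Spectronaut label-free quantities. Proteins with ≥2 unique peptides were used.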

[2] = target: USP24 (UniProt Q9UPU5)
Method in brief: as §1

[3] = target: T2, USP25 (UniProt Q9UHP3)
T2 sequence (whole entry): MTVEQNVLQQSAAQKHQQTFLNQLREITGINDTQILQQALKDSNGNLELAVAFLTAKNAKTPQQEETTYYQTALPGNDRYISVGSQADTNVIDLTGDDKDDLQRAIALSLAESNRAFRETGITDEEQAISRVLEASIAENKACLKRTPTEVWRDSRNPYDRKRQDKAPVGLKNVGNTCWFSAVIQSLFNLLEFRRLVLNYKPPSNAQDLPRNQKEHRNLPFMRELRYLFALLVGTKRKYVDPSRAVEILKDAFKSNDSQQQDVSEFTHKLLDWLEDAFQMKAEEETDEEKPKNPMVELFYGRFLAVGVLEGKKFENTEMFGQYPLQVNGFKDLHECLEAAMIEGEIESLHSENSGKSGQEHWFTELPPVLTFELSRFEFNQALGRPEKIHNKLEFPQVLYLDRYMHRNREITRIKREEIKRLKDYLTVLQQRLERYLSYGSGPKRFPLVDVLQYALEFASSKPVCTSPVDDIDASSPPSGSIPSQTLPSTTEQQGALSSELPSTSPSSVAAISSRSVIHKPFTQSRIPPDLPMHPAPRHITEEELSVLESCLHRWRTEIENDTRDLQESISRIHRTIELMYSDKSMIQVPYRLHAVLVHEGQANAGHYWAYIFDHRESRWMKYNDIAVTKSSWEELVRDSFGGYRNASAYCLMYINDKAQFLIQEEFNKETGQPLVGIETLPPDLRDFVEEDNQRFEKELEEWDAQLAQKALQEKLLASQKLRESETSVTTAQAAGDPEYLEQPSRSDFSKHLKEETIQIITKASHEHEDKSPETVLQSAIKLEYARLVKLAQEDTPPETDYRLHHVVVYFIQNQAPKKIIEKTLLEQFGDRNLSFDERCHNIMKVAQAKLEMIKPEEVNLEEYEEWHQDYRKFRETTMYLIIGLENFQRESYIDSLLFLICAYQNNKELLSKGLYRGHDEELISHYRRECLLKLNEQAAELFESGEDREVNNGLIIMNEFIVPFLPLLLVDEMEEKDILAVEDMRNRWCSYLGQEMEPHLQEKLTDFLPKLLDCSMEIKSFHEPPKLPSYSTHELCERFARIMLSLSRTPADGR
Method in brief: as §1

[4] = target: T3, USP28 (UniProt Q96RU2)
T3 sequence (whole entry): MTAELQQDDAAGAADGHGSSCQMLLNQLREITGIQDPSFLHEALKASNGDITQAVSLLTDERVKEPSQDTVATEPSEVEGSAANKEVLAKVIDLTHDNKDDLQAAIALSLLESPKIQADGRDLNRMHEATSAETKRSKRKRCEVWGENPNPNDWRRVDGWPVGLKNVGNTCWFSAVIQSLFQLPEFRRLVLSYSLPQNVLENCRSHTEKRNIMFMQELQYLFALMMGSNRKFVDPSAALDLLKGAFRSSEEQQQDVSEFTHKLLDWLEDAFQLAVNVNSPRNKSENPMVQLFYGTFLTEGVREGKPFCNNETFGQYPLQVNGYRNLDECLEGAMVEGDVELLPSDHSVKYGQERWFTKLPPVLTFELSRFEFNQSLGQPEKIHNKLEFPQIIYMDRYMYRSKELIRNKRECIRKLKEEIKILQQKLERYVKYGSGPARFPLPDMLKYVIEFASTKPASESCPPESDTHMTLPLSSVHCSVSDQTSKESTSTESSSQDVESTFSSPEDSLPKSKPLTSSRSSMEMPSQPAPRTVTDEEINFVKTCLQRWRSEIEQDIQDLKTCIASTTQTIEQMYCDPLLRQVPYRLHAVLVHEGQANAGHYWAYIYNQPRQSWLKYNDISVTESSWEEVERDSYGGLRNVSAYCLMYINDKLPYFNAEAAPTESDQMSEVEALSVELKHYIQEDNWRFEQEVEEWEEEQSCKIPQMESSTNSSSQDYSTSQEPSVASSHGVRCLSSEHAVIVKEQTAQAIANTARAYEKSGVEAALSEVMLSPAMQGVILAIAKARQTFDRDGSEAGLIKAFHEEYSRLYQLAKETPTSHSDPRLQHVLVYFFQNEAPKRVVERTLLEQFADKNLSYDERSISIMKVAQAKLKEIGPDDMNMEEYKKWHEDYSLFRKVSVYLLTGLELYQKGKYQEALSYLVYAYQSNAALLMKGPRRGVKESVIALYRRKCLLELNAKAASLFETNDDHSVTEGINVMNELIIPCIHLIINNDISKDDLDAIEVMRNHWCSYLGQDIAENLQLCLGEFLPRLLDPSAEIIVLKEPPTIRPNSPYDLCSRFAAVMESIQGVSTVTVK
Method in brief: as §1

Measured: log2 ratio of Biotin-Ahx-Ub-VS probe labelling

USP24, sequence (Q9UPU5 whole entry): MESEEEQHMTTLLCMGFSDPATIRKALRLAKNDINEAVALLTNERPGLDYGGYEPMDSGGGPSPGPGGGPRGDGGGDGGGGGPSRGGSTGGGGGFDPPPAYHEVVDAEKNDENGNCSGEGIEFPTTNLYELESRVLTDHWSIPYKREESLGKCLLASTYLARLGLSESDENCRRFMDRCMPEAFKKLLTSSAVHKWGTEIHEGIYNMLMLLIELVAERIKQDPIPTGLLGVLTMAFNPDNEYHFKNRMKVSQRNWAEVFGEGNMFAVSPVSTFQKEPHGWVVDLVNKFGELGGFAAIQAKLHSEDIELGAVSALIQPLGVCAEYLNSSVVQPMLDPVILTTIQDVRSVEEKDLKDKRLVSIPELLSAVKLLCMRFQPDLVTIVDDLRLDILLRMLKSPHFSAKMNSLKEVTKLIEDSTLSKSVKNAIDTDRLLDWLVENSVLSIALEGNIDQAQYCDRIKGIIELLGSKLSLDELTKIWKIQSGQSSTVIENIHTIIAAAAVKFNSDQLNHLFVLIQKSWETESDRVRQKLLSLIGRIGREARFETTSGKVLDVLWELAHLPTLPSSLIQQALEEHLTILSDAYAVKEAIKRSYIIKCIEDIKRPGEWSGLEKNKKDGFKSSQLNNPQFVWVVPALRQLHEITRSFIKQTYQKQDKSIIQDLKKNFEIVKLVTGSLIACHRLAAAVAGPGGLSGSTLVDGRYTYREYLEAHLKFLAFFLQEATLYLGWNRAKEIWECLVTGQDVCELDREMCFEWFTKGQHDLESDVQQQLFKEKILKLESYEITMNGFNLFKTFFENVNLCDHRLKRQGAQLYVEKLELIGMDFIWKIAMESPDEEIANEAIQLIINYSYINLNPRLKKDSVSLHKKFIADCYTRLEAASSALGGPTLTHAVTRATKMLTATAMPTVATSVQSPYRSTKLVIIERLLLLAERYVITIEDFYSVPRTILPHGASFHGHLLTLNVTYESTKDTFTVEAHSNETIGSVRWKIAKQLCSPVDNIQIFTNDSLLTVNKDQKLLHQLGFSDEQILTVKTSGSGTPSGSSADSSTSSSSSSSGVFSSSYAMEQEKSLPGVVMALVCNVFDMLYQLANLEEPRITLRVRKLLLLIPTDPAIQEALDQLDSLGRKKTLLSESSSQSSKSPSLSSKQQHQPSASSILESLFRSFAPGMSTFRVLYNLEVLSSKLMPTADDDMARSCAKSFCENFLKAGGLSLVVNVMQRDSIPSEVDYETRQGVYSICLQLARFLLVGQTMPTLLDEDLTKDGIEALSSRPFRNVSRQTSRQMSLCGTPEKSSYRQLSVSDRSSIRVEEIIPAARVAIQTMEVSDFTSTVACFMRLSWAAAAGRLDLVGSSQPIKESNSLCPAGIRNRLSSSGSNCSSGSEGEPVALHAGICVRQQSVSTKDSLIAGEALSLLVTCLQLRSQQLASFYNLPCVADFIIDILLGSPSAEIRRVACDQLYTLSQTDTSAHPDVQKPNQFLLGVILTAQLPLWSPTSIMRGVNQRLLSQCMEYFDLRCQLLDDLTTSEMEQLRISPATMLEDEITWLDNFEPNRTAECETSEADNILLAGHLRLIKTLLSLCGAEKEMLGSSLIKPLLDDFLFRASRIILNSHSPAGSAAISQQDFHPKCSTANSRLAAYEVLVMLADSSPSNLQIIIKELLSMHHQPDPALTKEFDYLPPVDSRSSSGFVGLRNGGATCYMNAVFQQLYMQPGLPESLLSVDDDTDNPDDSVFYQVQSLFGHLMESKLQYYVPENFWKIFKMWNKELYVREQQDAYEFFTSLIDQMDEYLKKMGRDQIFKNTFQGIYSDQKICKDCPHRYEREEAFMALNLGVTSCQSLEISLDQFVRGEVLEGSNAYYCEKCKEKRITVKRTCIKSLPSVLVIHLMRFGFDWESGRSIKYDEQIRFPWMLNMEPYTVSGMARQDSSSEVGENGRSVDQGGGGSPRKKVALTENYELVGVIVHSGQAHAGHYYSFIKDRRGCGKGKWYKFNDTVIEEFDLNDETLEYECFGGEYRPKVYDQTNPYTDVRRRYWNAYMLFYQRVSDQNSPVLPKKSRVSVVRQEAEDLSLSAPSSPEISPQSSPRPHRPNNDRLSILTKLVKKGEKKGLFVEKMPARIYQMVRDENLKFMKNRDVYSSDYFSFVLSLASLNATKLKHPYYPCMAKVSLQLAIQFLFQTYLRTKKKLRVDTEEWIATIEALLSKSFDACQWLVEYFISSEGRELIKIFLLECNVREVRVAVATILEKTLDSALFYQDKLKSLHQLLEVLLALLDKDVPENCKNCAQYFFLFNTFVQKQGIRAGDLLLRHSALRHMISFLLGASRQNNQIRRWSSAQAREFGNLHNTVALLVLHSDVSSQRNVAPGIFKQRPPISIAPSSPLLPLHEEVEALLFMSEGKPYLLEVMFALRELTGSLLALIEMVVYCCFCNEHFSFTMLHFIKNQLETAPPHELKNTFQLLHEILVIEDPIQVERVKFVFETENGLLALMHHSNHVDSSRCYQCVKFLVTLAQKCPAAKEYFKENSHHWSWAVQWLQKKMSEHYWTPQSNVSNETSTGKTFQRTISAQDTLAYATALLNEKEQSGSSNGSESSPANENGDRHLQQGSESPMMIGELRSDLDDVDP

O=C(CCl)N1CCN(C(=O)Nc2ccccc2)CC1
inactive: [1] -0.276 | [2] 0.00221 | [3] -0.151 | [4] -0.246
